Results on 35 sequences are retold here after publication PMC12820563, “FoxP3 forms a head-to-head dimer in vivo and stabilizes its multimerization on adjacent microsatellites”.

Whole data set: some 16,000 sequences, median “rpm ratio (pull-down/input)” near 0.5, cut for the highest 2% near 5.5. This is one part of a sample in which the highest values are shown more often than they occur.

The target of the experiment is T1, MBP-FoxP3dN (Mus musculus, UniProt Q99JB6 188-423).
T1 sequence: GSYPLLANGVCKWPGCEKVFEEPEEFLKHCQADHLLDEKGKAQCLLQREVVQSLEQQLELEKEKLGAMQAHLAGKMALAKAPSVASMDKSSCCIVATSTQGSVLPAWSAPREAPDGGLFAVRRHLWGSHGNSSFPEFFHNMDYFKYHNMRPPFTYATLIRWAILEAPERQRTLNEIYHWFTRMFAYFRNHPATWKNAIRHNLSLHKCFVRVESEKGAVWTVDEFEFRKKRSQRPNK
Description: PD-seq (MBP pull-down with sequencing); 20 mM Tris-HCl pH 7.5, 100 mM NaCl, 1.5 mM MgCl2, 0.4 uM protein, 0.1 uM dsDNA library, 30 min, room temperature, amylose pull-down; high values mean tight binding. Particulars: protein: recombinant; tags: His6-MBP; chain copies: 2; dsDNA, one strand shown. The method in brief:
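A fragment of mouse FoxP3 or FoxP1 without its N-terminus, carrying a His6-MBP tag and produced in E. coli, was combined at 0.4 µM with a 0.1 µM degenerate double-stranded DNA library filled in with Klenow. The mixture sat for 30 min at room temperature in Tris pH 7.5 buffer containing NaCl and MgCl2. Protein–DNA complexes were captured on amylose resin, washed three times, and the DNA was freed with proteinase K, barcoded by PCR and sequenced on Illumina. Binding is expressed as reads-per-million enrichment of pull-down over input, with replicates pooled.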
Turning to “GATGATTGTTCTCCCAGCTGATGAATTCAACTGATCGAGTAAACAAATTTTCCTAATCTTTCTGTTCAAGCGCCATCTAC”, the binding signal was 0.332 RPM ratio (pull-down/input).

Turning to “GATGATTGTTCTCCCAGCTGATGAATTTGCCGCCTCGAGTAAACAAATTTTCCTAATCTTTCTGTTCAAGCGCCATCTAC”, the binding signal is 0.88 RPM ratio (pull-down/input).

For the sequence “GATGATTGTTCTCCCAGCTGATGAATTTGCGCCTTCGAGTAAACAAATTTTCCTAATCTTTCTGTTCAAGCGCCATCTAC”, the binding signal was 3.88 RPM ratio (pull-down/input).

With “GATGATTGTTCTCCCAGCTGATGAATTCAATTGGTCGAGTAAACAAATTTTCCTAATCTTTCTGTTCAAGCGCCATCTAC”, the binding signal was 2.04 RPM ratio (pull-down/input).

With “GATGATTGTTCTCCCAGCTGATGAATTCTGCCATTCGAGTAAACAAATTTTCCTAATCTTTCTGTTCAAGCGCCATCTAC”, the binding signal was 4.97 RPM ratio (pull-down/input).

Take “GATGATTGTTCTCCCAGCTGATGAATTGGCATTTTCGAGTAAACAAATTTTCCTAATCTTTCTGTTCAAGCGCCATCTAC”: the binding signal is 3.38 RPM ratio (pull-down/input).

Take “GATGATTGTTCTCCCAGCTGATGAATTTCGCCTTTCGAGTAAACAAATTTTCCTAATCTTTCTGTTCAAGCGCCATCTAC”: the binding signal is 5.39 RPM ratio (pull-down/input).

Consider “GATGATTGTTCTCCCAGCTGATGAATTTTTAGCCTCGAGTAAACAAATTTTCCTAATCTTTCTGTTCAAGCGCCATCTAC”, for which the binding signal was 0.414 RPM ratio (pull-down/input).

Regarding “GATGATTGTTCTCCCAGCTGATGAATTGATCTTGTCGAGTAAACAAATTTTCCTAATCTTTCTGTTCAAGCGCCATCTAC”, the binding signal is 0.293 RPM ratio (pull-down/input).

In the case of “GATGATTGTTCTCCCAGCTGATGAATTCGGCACATCGAGTAAACAAATTTTCCTAATCTTTCTGTTCAAGCGCCATCTAC”, the binding signal is 0.778 RPM ratio (pull-down/input).

In the case of “GATGATTGTTCTCCCAGCTGATGAATTGCCGCCATCGAGTAAACAAATTTTCCTAATCTTTCTGTTCAAGCGCCATCTAC”, the binding signal is 2.97 RPM ratio (pull-down/input).

Turning to “GATGATTGTTCTCCCAGCTGATGAATTGCATTTTTCGAGTAAACAAATTTTCCTAATCTTTCTGTTCAAGCGCCATCTAC”, the binding signal was 3.02 RPM ratio (pull-down/input).

As to “GATGATTGTTCTCCCAGCTGATGAATTCCAGTGGTCGAGTAAACAAATTTTCCTAATCTTTCTGTTCAAGCGCCATCTAC”, the binding signal was 0.415 RPM ratio (pull-down/input).

Consider “GATGATTGTTCTCCCAGCTGATGAATTATCAGCCTCGAGTAAACAAATTTTCCTAATCTTTCTGTTCAAGCGCCATCTAC”, for which the binding signal was 0.468 RPM ratio (pull-down/input).

Regarding “GATGATTGTTCTCCCAGCTGATGAATTTGTTTTATCGAGTAAACAAATTTTCCTAATCTTTCTGTTCAAGCGCCATCTAC”, the binding signal is 6.46 RPM ratio (pull-down/input).

On to “GATGATTGTTCTCCCAGCTGATGAATTAGCTGTCTCGAGTAAACAAATTTTCCTAATCTTTCTGTTCAAGCGCCATCTAC”, for which the binding signal is 2.44 RPM ratio (pull-down/input).

For “GATGATTGTTCTCCCAGCTGATGAATTGCGAGGGTCGAGTAAACAAATTTTCCTAATCTTTCTGTTCAAGCGCCATCTAC”, the binding signal was 0.611 RPM ratio (pull-down/input).

“GATGATTGTTCTCCCAGCTGATGAATTGTGTGCATCGAGTAAACAAATTTTCCTAATCTTTCTGTTCAAGCGCCATCTAC”: the binding signal is 2.8 RPM ratio (pull-down/input).

As to “GATGATTGTTCTCCCAGCTGATGAATTTTACGCATCGAGTAAACAAATTTTCCTAATCTTTCTGTTCAAGCGCCATCTAC”, the binding signal is 1.01 RPM ratio (pull-down/input).

Take “GATGATTGTTCTCCCAGCTGATGAATTTGATGTGTCGAGTAAACAAATTTTCCTAATCTTTCTGTTCAAGCGCCATCTAC”: the binding signal is 6.14 RPM ratio (pull-down/input).

For the sequence “GATGATTGTTCTCCCAGCTGATGAATTGTTTACGTCGAGTAAACAAATTTTCCTAATCTTTCTGTTCAAGCGCCATCTAC”, the binding signal is 7.65 RPM ratio (pull-down/input).

Turning to “GATGATTGTTCTCCCAGCTGATGAATTGAGTACTTCGAGTAAACAAATTTTCCTAATCTTTCTGTTCAAGCGCCATCTAC”, the binding signal was 0.524 RPM ratio (pull-down/input).

On to “GATGATTGTTCTCCCAGCTGATGAATTTGGTAACTCGAGTAAACAAATTTTCCTAATCTTTCTGTTCAAGCGCCATCTAC”, for which the binding signal was 1.38 RPM ratio (pull-down/input).

Take “GATGATTGTTCTCCCAGCTGATGAATTCTCTACTTCGAGTAAACAAATTTTCCTAATCTTTCTGTTCAAGCGCCATCTAC”: the binding signal was 0.233 RPM ratio (pull-down/input).

Turning to “GATGATTGTTCTCCCAGCTGATGAATTAACAAATTCGAGTAAACAAATTTTCCTAATCTTTCTGTTCAAGCGCCATCTAC”, the binding signal is 0.494 RPM ratio (pull-down/input).

With “GATGATTGTTCTCCCAGCTGATGAATTTGTTATCTCGAGTAAACAAATTTTCCTAATCTTTCTGTTCAAGCGCCATCTAC”, the binding signal was 7.03 RPM ratio (pull-down/input).

Consider “GATGATTGTTCTCCCAGCTGATGAATTCCGCCATTCGAGTAAACAAATTTTCCTAATCTTTCTGTTCAAGCGCCATCTAC”, for which the binding signal was 5.49 RPM ratio (pull-down/input).

In the case of “GATGATTGTTCTCCCAGCTGATGAATTGGGCCGGTCGAGTAAACAAATTTTCCTAATCTTTCTGTTCAAGCGCCATCTAC”, the binding signal is 0.372 RPM ratio (pull-down/input).

On to “GATGATTGTTCTCCCAGCTGATGAATTATAGCCGTCGAGTAAACAAATTTTCCTAATCTTTCTGTTCAAGCGCCATCTAC”, for which the binding signal was 0.504 RPM ratio (pull-down/input).

Regarding “GATGATTGTTCTCCCAGCTGATGAATTTGTCTACTCGAGTAAACAAATTTTCCTAATCTTTCTGTTCAAGCGCCATCTAC”, the binding signal is 5.77 RPM ratio (pull-down/input).

On to “GATGATTGTTCTCCCAGCTGATGAATTACGCCACTCGAGTAAACAAATTTTCCTAATCTTTCTGTTCAAGCGCCATCTAC”, for which the binding signal was 6.17 RPM ratio (pull-down/input).

“GATGATTGTTCTCCCAGCTGATGAATTTGTATCTTCGAGTAAACAAATTTTCCTAATCTTTCTGTTCAAGCGCCATCTAC”: the binding signal is 5.56 RPM ratio (pull-down/input).

On to “GATGATTGTTCTCCCAGCTGATGAATTCTCCATGTCGAGTAAACAAATTTTCCTAATCTTTCTGTTCAAGCGCCATCTAC”, for which the binding signal is 0.249 RPM ratio (pull-down/input).

For the sequence “GATGATTGTTCTCCCAGCTGATGAATTGATTCTCTCGAGTAAACAAATTTTCCTAATCTTTCTGTTCAAGCGCCATCTAC”, the binding signal was 0.395 RPM ratio (pull-down/input).

Consider “GATGATTGTTCTCCCAGCTGATGAATTGTCTTGCTCGAGTAAACAAATTTTCCTAATCTTTCTGTTCAAGCGCCATCTAC”, for which the binding signal is 0.461 RPM ratio (pull-down/input).
